Screening data from PubChem BioAssay.
PD-1 reverse act: activators reversing PD-1 mediated T-cell inhibition, primary screen, luminescence, primary human CD4 T cells, PD-L1 beads. AID 2316, 2010. CellTiter-Glo 96 h. activation, % (no concentration beside the values). 29,000 tested, under 10 active; call rule not given here;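 further: 0% = median vehicle wells and 100% = positive control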
NOMO-1 viab: NOMO-1 AML cell viability reduction, primary screen, STK33 inhibitor project, CellTiter-Glo luminescence. NOMO-1 AML viability, 72 h. inhibition, % (concentration not given with the values). 37,000 tested, 7.5% active. AID 2330, 2010; in the data active means inhibition above about 80%; inconclusive means no clear call, values can overlap the other calls
STK33 inh: STK33 kinase inhibitors, primary screen, biochemical, luminescence, ADP-Glo, MBP substrate; Serine/threonine-protein kinase 33 (Homo sapiens), Q9BYT3; 27,000 tested, 0.44% active; inhibition, % at 12.5 µM; in the data active means inhibition above about 20%; inconclusive means no clear call, values can overlap the other calls
Target sequence (Q9BYT3 whole entry, looked up): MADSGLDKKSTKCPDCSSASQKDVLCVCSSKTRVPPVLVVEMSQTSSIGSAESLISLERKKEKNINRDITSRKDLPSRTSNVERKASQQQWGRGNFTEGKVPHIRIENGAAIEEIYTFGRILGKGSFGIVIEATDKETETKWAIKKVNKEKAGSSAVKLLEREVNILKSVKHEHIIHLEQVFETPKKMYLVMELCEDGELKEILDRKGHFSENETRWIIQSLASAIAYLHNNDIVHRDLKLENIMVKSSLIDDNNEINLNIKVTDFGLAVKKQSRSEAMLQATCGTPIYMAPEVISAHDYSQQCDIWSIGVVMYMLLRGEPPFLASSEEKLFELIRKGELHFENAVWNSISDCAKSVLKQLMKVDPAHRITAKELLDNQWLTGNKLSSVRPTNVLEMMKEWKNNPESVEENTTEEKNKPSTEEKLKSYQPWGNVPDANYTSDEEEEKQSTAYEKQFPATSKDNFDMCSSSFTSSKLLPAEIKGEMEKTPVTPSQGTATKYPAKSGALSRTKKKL
Numbers without * were called inactive; ? = inconclusive; · = no result shown. Only a selection was taken, and hits are over-represented in it overall.

SMILES	PD-1 reverse act	NOMO-1 viab	STK33 inh
Cc1nc(SCC(=O)c2cc3ccccc3oc2=O)c(C#N)c(C)c1C	·	110*	-3
Cc1ccc(S(=O)(=O)N(CC(N)=O)c2ccc(Br)cc2)cc1	1	-20	2
C[C@H]1CN([C@@H](C)CO)C(=O)Cc2cc(NC(=O)Nc3cccc4ccccc34)ccc2O[C@@H]1CN(C)CC1CCCCC1	0	136*	4
Cc1cccc(OCC(O)Cn2cnc3ccccc32)c1C (stereo not given)	-1	48	0
CCCS(=O)(=O)/C(C#N)=C/c1sccc1Oc1ccccc1	0	8	·
C=CC(C)(O)CC/C=C(\C)CCC(O)C(C)(C)O (stereo not given)	1	11	-4
COc1ccc(CN2C(=O)C(O)(CC(=O)c3c(C)coc3C)c3ccccc32)cc1OC (stereo not given)	·	50	1
COC(=O)c1c(C(=O)OC)c2n(c1C)CSC2	0	-9	·
Cc1cc(C)c(C#N)c(SCC(O)CS(=O)(=O)c2ccc(C(C)(C)C)cc2)n1 (stereo not given)	0	24	0
Cc1ccccc1-c1nc(S(=O)(=O)c2ccc(Cl)cc2)c(NCc2cccnc2)o1	-3	-1	5
O=C(c1cccs1)N1N=C2c3ccccc3CCC2C1c1ccccc1Cl (stereo not given)	0	70	·
COc1cccc(-c2cc(NCc3ccc4c(c3)OCO4)nc(N)n2)c1	-25	95*	1
Cc1ncc(CO)c(/C=N/O)c1O	0	2	·
COc1ccc(S(=O)(=O)N(C)CC(=O)Nc2cc(C(F)(F)F)ccc2Cl)cc1	1	-8	-1
C[C@H]1CN([C@@H](C)CO)C(=O)Cc2cc(N(C)C)ccc2O[C@H]1CN(C)Cc1ccc(Oc2ccccc2)cc1	-2	52	1
COc1cccc2cc(C(=O)C3C(=O)C(=O)N(c4cc(C)on4)C3c3ccccc3)oc12 (stereo not given)	·	-4	-5
O=C1/C(=C/c2c[nH]c3ccccc23)CSc2ccccc21	1	113*	·
C[C@@H]1CN([C@H](C)CO)C(=O)c2cc(NS(=O)(=O)c3ccc(Cl)cc3)ccc2O[C@@H]1CN(C)Cc1ccc(C(=O)Nc2ccccc2N)cc1	-1	109*	·
C[C@@H]1CCCCO[C@@H](CN(C)C(=O)Nc2cccc3ccccc23)[C@@H](C)CN([C@H](C)CO)C(=O)c2cc(NS(=O)(=O)c3ccccc3)ccc2O1	-3	55	5
COc1ccccc1CC(=O)Nc1ccc(-c2noc(-c3ccc(OC)c(OC)c3)n2)cc1	0	44	3
Cc1occc1-c1nnc2sc(-c3ccc(-c4ccccc4[N+](=O)[O-])o3)nn12	1	12	5
C[C@@H]1CN([C@H](C)CO)C(=O)c2cccc(NC(=O)Nc3ccc(F)cc3)c2O[C@@H]1CN(C)Cc1ccc2c(c1)OCO2	1	9	·
COc1ccc(CN(C)C[C@@H]2Oc3c(NC(=O)Nc4ccc(OC)cc4)cccc3C(=O)N([C@@H](C)CO)C[C@@H]2C)cc1	1	15	·
O=C(CNC(=O)c1cn(-c2ccccc2)nc1-c1ccccc1)c1ccccc1	·	6	-1
C[C@H]1CN([C@@H](C)CO)C(=O)c2cc(NC(=O)Nc3ccc(F)cc3)ccc2O[C@H]1CN(C)Cc1ccc2c(c1)OCO2	-1	92*	0
SMILES	PD-1 reverse act	NOMO-1 viab	STK33 inh
O=C1O[C@H](c2ccccc2)[C@H](c2ccccc2)N2[C@H]1[C@@H](C(=O)N1CCCCCCC1)[C@]1(C(=O)Nc3ccc(C#CC4(O)CCCCCC4)cc31)[C@H]2c1ccc(OCCO)cc1	·	·	18
C[C@@H]1CN([C@@H](C)CO)C(=O)Cc2cc(NC(=O)Nc3ccc(F)cc3)ccc2O[C@@H]1CN(C)S(=O)(=O)c1cccs1	1	-5	1
Cc1noc(C)c1NC(=O)Nc1ccc2c(c1)CC(=O)N([C@@H](C)CO)C[C@@H](C)[C@@H](CN(C)Cc1ccc3c(c1)OCO3)O2	0	-4	0
C[C@@H]1CN([C@@H](C)CO)C(=O)c2cccc(NC(=O)Nc3ccc(C(F)(F)F)cc3)c2O[C@H]1CN(C)C(=O)Nc1ccc(F)cc1	-5	117*	·
CC1=C(C(=O)Nc2ccccc2)C(c2ccccc2OCc2ccccc2)n2nnnc2N1 (stereo not given)	-6	3	0
Cn1c(=O)c2c(nc(NCC(O)c3ccccc3)n2Cc2ccc(F)cc2)n(C)c1=O (stereo not given)	-7	95*	1
C[C@H](CO)N1C[C@H](C)[C@H](CN(C)Cc2ccc(Oc3ccccc3)cc2)Oc2ccc(NS(=O)(=O)c3ccccc3)cc2C1=O	-2	?	·
C[C@@H]1CN([C@H](C)CO)C(=O)c2cc(NC(=O)Nc3ccc(F)cc3)ccc2O[C@@H]1CN(C)Cc1ccc(C(=O)Nc2ccccc2N)cc1	-3	107*	·
C[C@H](CO)N1C[C@H](C)[C@@H](CN(C)C(=O)Nc2ccccc2)Oc2c(NC(=O)Nc3ccc(C(F)(F)F)cc3)cccc2C1=O	-2	76	·
O=c1cc(NCc2ccccc2)[nH]nc1-c1ccccc1	0	-10	·
C[C@H]1CN([C@@H](C)CO)C(=O)c2cccc(NC(=O)Nc3ccccc3)c2O[C@H]1CN(C)Cc1ccc(C(=O)O)cc1	1	9	·
Cc1nc2ccc(F)cc2c2c1CCN2c1ccc(Cl)cc1	-6	107*	·
COc1ccc(OC)c(NS(=O)(=O)c2cc(OC)ccc2OC)c1	-1	16	0
C[C@H]1CN([C@@H](C)CO)C(=O)c2cc(NC(=O)Cc3cn(C)c4ccccc34)ccc2O[C@@H]1CN(C)Cc1ccncc1	·	96*	·
C[C@H]1CN([C@@H](C)CO)C(=O)c2cccc(NC(=O)C3CCCCC3)c2O[C@H]1CN(C)CC1CCCCC1	0	39	·
CC1OC(NC(=O)c2ccccc2F)C(NC(=O)c2ccccc2F)OC1C (stereo not given)	0	10	·
Cc1cc(Br)ccc1NCc1ccc2c(c1)OCO2	0	43	·
CC(C)(C)c1ccccc1OCC(=O)Nc1cccc2ccccc12	-1	92*	·
CCc1ccc(-n2c(C)nnc2SCC(=O)Nc2ccc(Cl)cc2Cl)cc1	-2	28	-5
O=C(COc1ccc(Cl)cc1)CC(=O)c1ccc(Cl)cc1	-3	110*	·
